The entries come from a sample that favours hits as a whole.
IDE exosite inh: exo-site inhibitors of human IDE, primary screen, biochemical, fluorescence anisotropy, probe displacement | Insulin-degrading enzyme (Homo sapiens), P14735 | purified IDE, FL-6b probe fluorescence polarization; hits give low values | z-score at 20 µM | 17,000 tested, 6.3% active;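 active = z-score of -3 or lower, meaning strong loss of probe binding signal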;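 also: His-tagged human IDE residues 42-1019 made in E. coli with 30 nM FL-6b probe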
Target sequence (P14735 42-1019 limits assumed): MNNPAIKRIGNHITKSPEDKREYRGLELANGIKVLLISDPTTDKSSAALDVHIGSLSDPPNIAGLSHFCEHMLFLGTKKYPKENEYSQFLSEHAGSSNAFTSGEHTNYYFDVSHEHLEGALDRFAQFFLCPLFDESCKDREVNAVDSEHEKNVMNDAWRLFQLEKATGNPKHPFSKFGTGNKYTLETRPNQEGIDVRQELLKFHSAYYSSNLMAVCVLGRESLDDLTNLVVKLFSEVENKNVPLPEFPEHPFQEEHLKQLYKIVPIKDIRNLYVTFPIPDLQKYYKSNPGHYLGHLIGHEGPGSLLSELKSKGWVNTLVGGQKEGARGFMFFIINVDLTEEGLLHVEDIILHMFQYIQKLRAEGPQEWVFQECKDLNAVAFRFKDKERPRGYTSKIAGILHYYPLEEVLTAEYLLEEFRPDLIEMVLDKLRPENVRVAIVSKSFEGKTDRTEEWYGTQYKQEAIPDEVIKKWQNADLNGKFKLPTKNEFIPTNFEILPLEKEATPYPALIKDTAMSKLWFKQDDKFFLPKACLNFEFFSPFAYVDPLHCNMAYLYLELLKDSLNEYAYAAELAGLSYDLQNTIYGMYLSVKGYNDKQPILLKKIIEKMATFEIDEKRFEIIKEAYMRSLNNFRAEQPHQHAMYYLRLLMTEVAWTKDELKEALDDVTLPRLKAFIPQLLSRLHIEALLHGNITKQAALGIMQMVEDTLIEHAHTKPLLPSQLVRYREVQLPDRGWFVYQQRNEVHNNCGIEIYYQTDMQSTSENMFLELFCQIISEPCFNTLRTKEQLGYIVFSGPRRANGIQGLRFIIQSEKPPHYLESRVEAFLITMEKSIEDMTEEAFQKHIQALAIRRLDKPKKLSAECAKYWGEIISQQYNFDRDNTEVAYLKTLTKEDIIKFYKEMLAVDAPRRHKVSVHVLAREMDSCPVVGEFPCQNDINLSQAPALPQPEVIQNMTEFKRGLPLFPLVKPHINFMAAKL
The depositor's hits bear a star; ! = a repeat was not active.

SMILES	IDE exosite inh
OC[C@@H]1[C@@H](c2ccc(-c3ccccc3)cc2)[C@@H]2CN(Cc3ccccn3)CCCCN12	-2.9
O=C(C[C@@H]1CC[C@H](NC(=O)Nc2ccc(C(F)(F)F)cc2)[C@H](CO)O1)NCc1cccc(F)c1	0.084
O=C(Nc1ccccc1F)N1CCCCN2[C@H](C1)[C@H](c1ccc(C#Cc3cccnc3)cc1)[C@@H]2CO	2
Cc1cccc(S(=O)(=O)N2CCCCN3[C@H](CO)[C@H](c4ccc(-c5cccnc5)cc4)[C@H]3C2)c1	4.9
O=C(Cc1cccnc1)N1CC(=O)N2[C@H](CO)[C@H](c3ccc(C#CC4CCCCC4)cc3)[C@H]2C1	-1.5
CCC(=O)NC[C@H]1[C@H](c2ccccc2)[C@H](CO)N1C(=O)C1CCC1	0.23
N#C[C@H]1[C@@H](c2ccc(C3=CCCC3)cc2)[C@@H](CO)N1C(=O)c1ccccn1	0.95
Cc1ccc(-c2ccc([C@@H]3[C@H](CO)N4CCCCN(S(=O)(=O)c5ccccc5C)C[C@@H]34)cc2)cc1	0.8
OC[C@@H]1[C@H](c2ccc(-c3ccccc3F)cc2)[C@@H]2CN(Cc3cccnc3)CCCCN12	-1.2
COc1cccc(-c2ccc([C@H]3[C@@H](CO)N4CCCCN(C(=O)c5ccc(F)cc5)C[C@H]34)cc2)c1	-3.3*
Cc1ccccc1-c1ccc(C2[C@@H]3CN(C(=O)NC4CCCCC4)C[C@H]2N3)cc1 (stereo partly drawn)	-8.2*!
CCCC(=O)N1C[C@@H]2[C@H](c3ccccc31)[C@H](CO)N2C(=O)Nc1ccc(F)cc1	2.5
O=C(Nc1cc(F)ccc1F)N[C@H]1CC[C@@H](CC(=O)N2CCc3ccccc3C2)O[C@H]1CO	3.8
C[C@@H]1CCCCO[C@@H](CN(C)CC2CC2)[C@H](C)CN([C@H](C)CO)C(=O)c2cc(NC(=O)c3ccccc3)ccc2O1	-0.86
CCCNC(=O)N1CC2(C1)CN(C(=O)c1ccccc1)[C@@H](CO)c1[nH]c3cc(OC)ccc3c12	-0.84
CC(C)NC(=O)N1[C@@H]2CNC[C@H]1C2c1ccc(-c2cccc(C#N)c2)cc1 (stereo partly drawn)	3.9
O=C(c1ccc(F)cc1)N1CC(=O)N2[C@H](CO)[C@@H](c3ccc(/C=C/c4ccccc4)cc3)[C@H]2C1	2
COc1ccccc1C#Cc1ccc([C@@H]2[C@@H](C#N)N(C(=O)C3CCCCC3)[C@@H]2CO)cc1	-8.6*
COCC(=O)N1CCCCN2[C@H](CO)[C@@H](c3ccc(C#Cc4ccccc4)cc3)[C@H]2C1	-7.1*
O=C(Nc1cccc(F)c1)N1CC(=O)N2[C@@H](CO)[C@H](c3ccc(-c4ccccc4F)cc3)[C@@H]2C1	-0.94
CCCNC(=O)N1CC(=O)N2[C@H](CO)[C@H](c3ccc(C#Cc4cccc(F)c4)cc3)[C@@H]2C1	-8.5*
O=C1CNC[C@@H]2[C@H](c3ccc(C4=CCCCC4)cc3)[C@@H](CO)N12	1.4
OC[C@@H]1[C@H](c2ccc(-c3ccc(F)cc3)cc2)[C@H]2CN(Cc3ccccn3)CCCCN12	0.065
CN(C)C(=O)c1ccc(-c2ccc(C3[C@@H]4CN(C(=O)Cc5ccncc5)C[C@H]3N4)cc2)cc1 (stereo partly drawn)	3.6
O=C(Cc1ccccc1)N1CC(=O)N2[C@@H](CO)[C@H](c3ccc(-c4cccc(F)c4)cc3)[C@@H]2C1	-2.4
SMILES	IDE exosite inh
C[C@H](CO)N1C[C@H](C)[C@@H](CN(C)C(=O)Cc2cccnc2)Oc2cc(C#Cc3ccccc3F)ccc2S1(=O)=O	-1.4
N#C[C@H]1[C@@H](c2ccc(C#Cc3ccc(F)cc3)cc2)[C@H](CO)N1C(=O)C1CCCC1	5.4
N#C[C@@H]1[C@H](c2ccccc2C2=CCCC2)[C@H](CO)N1C(=O)C1CCCC1	0.66
CN(C)CC#Cc1ccc([C@H]2[C@H]3CN(C(=O)Nc4cc(F)ccc4F)CCCCN3[C@H]2CO)cc1	1.4
C[C@@H]1CN([C@H](C)CO)C(=O)c2cc(NC(=O)C3CC3)ccc2O[C@H]1CN(C)S(=O)(=O)c1ccccc1	-3.5*
O=C(c1ccccc1F)N1C[C@@H]2[C@H](c3ccccc31)[C@@H](CO)N2C(=O)Nc1ccccc1	-0.34
C/C=C/c1ccccc1[C@H]1[C@H](C#N)N(C(=O)c2cccnc2)[C@H]1CO	0.035
O=C(C1CCOCC1)N1C[C@@H]2N[C@H](C1)C2c1ccc(-c2ccncc2)cc1 (stereo partly drawn)	2.1
N#C[C@H]1[C@@H](c2ccc(C3=CCCCC3)cc2)[C@H](CO)N1C(=O)CN1CCOCC1	-1.5
CCC(=O)N1CCCCN2[C@@H](CO)[C@H](c3ccc(-c4ccc(F)cc4)cc3)[C@@H]2C1	2.7
CCCN(C[C@H]1[C@H](c2ccccc2)[C@@H](CO)N1C(C)=O)C(=O)NC(C)C	4.9
CCS(=O)(=O)N1CCCCN2[C@@H](CO)[C@@H](c3ccc(-c4ccc(C(=O)N(C)C)cc4)cc3)[C@@H]2C1	-1.2
O=C1CN(S(=O)(=O)Cc2ccccc2)C[C@H]2[C@@H](c3ccc(C#CC4CC4)cc3)[C@H](CO)N12	0.85
COc1ccccc1C#Cc1ccc([C@@H]2[C@@H](CO)N3CCCCN(CCC(F)(F)F)C[C@@H]23)cc1	-5.6*
CC(=O)NC[C@@H]1[C@@H](c2ccc(-c3cccnc3)cc2)[C@@H](CO)N1C(=O)CC1CC1	-0.4
OC[C@H]1[C@H](c2ccc(C#CC3(O)CCCC3)cc2)[C@@H]2CN(Cc3cncnc3)CCCCN12	-1
O=C(C[C@@H]1C=C[C@H](NC(=O)Nc2ccccc2F)[C@H](CO)O1)NCc1ccc(-c2ccccc2)cc1	2.3
O=C(CN1CCOCC1)N1CCCCN2[C@@H](CO)[C@H](c3ccc(C#Cc4ccccc4F)cc3)[C@@H]2C1	-9*
O=C(c1cnccn1)N1CC(=O)N2[C@H](C1)[C@H](c1ccc(C#CCc3ccccc3)cc1)[C@@H]2CO	0.6
COCC(=O)N1[C@H](CNC(=O)c2ccccn2)[C@@H](c2ccccc2)[C@@H]1CO	-0.026
Cn1cnc(S(=O)(=O)N2CCCCN3[C@H](C2)[C@@H](c2ccc(-c4ccc(F)cc4)cc2)[C@@H]3CO)c1	0.91
CCC(=O)N1CC(=O)N2[C@H](CO)[C@H](c3ccc(C#Cc4cccc(F)c4)cc3)[C@H]2C1	-4*
Cc1cccc(S(=O)(=O)N[C@H]2CC[C@H](CCNC(=O)Nc3cc(F)ccc3F)O[C@@H]2CO)c1	3.1
CCCC#Cc1ccc([C@H]2[C@@H](CO)N3C(=O)CN(C(=O)Nc4ccccc4)C[C@@H]23)cc1	2.6
CCCC#Cc1ccc([C@H]2[C@@H](CO)N3CCCCN(C(=O)NC4CCCC4)C[C@H]23)cc1	-3.2*
CCC(=O)N1CCCCN2[C@H](CO)[C@H](c3ccc(C#Cc4cccnc4)cc3)[C@@H]2C1	-10*
O=C(C1CCC1)N1CC(=O)N2[C@H](CO)[C@H](c3ccc(-c4cccnc4)cc3)[C@H]2C1	-2.1
Cc1cccc(-c2ccc([C@H]3[C@@H](CO)N4C(=O)CN(C(=O)c5ccccc5)C[C@@H]34)cc2)c1	-2.5
Cc1cccc(S(=O)(=O)N2C[C@@H]3N[C@H](C2)C3c2ccc(-c3ccccc3C)cc2)c1 (stereo partly drawn)	-6.6*!
Cc1cccc(-c2ccc([C@@H]3[C@@H](CO)N4CCCCN(S(=O)(=O)c5cccc(C)c5)C[C@H]34)cc2)c1	3.6
